Measured values from PubChem BioAssay.
Active and inactive are the calls of the source. Unless noted, the rule behind the calls is not given here.

Key:
[1] = A549 cell viability effects, profiling panel, calcein-AM fluorescence, 48 h, basal (AID 1162); settings: higher = more signal; note: test concentration not given here
[2] = adipocyte viability effects, profiling panel, cell-based, 3T3-L1 adipocytes, calcein-AM fluorescence, 48 h, basal (AID 1163); settings: 3T3-L1 adipocytes viability, higher = more signal; note: test concentration not given here
[3] = HepG2 cell viability effects, profiling panel, calcein-AM fluorescence, 48 h, basal (AID 1164); settings: higher = more signal; note: test concentration not given here
[4] = MM1S cell viability effects, profiling panel, calcein-AM fluorescence, 48 h, basal (AID 1165); settings: higher = more signal;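 note: viability of MM1S multiple myeloma cells under basal unstimulated conditions; test concentration not given here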
[5] = basal RPMI8226 viability, no added stimulus, profiling panel, cell-based, calcein-AM fluorescence, 48 h, PK04 Diversity Set (AID 1166); settings: RPMI8226 myeloma viability, higher = more signal;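 note: cells grown under basal conditions without added stimulus; test concentration not given here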
[6] = basal HepG2 mitochondrial membrane potential changes, profiling panel, cell-based, JC-1 fluorescence, 24 h, 100 nL compound (AID 1167); settings: higher = more signal; note: test concentration not given here
[7] = basal 3T3-L1 adipocyte mitochondrial potential changes, profiling panel, cell-based, JC-1 fluorescence, 3T3-L1 adipocytes, 24 h, 100 nL compound (AID 1168); settings: JC-1 mitochondrial fluorescence, higher = more signal, called active from +8 up or from −8 down; note: test concentration not given here
[8] = basal RPMI8226 mitochondrial membrane potential changes, profiling panel, cell-based, JC-1 fluorescence, 24 h, 100 nL compound (AID 1169); settings: RPMI8226 myeloma, JC-1 mitochondrial potential fluorescence, higher = more signal; note: test concentration not given here
[9] = basal MM1S mitochondrial membrane potential changes, profiling panel, cell-based, JC-1 fluorescence, 24 h, 100 nL compound (AID 1170); settings: higher = more signal; note: test concentration not given here
[10] = A549 lung cancer cell viability effects, profiling panel, resazurin fluorescence, 24 h, PK04 Diversity Set (AID 1171); settings: higher = more signal, called active from +8 up or from −8 down; note: test concentration not given here
[11] = HepG2 liver cancer cell viability effects, profiling panel, resazurin fluorescence, 24 h, PK04 Diversity Set (AID 1172); settings: higher = more signal; note: test concentration not given here
[12] = basal S. cerevisiae growth modulation, no modifier, primary screen, OD600, strain BY4716, 24 h, basal condition (AID 1173); settings: OD600, 24 h, higher = more signal, called active from +8 up or from −8 down
[13] = MM1S myeloma cell viability, profiling panel, resazurin fluorescence, basal, 24 h, PK04 Diversity Set (AID 1174); settings: higher = more signal, called active from +8 up or from −8 down;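 note: MM1S multiple myeloma cell line; test concentration not given here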
[14] = target: Dihydroorotate dehydrogenase (quinone), mitochondrial (Plasmodium falciparum (isolate 3D7)) (UniProt Q08210); assay: PfDHODH enzyme inhibitors, primary screen, biochemical, C-terminal His tag, absorbance 600 nm (AID 1175); settings: DCIP absorbance 600 nm, higher = more signal, called active from +8 up or from −8 down;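 note: recombinant parasite enzyme with a five histidine tag at its C terminus; test concentration not given here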
[15] = P. aeruginosa biofilm formation inhibitors, primary screen, strain PAO1, LB-PBS medium, absorbance 600 nm (AID 1176); note: test concentration not given here; settings: P. aeruginosa PAO1 growth/biofilm, A600, 12 h; higher = more signal
[16] = S. cerevisiae RM11-1a growth modifiers, primary screen, strain RM11-1a, OD600, basal, 24 h (AID 1177); settings: OD600, 24 h, higher = more signal, called active from +8 up or from −8 down;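 note: cultures grown under basal conditions with no added stressor; test concentration not given here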
[17] = E. coli acrAB mutant growth effects, primary screen, E. coli filamentation inducers, strain DRC39, OD650, 24 h (AID 1178); settings: higher = more signal, called active from +8 up or from −8 down;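 note: growth measured as culture turbidity by optical density at 650 nm; test concentration not given here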
[18] = E. coli acrAB mutant growth effects, primary screen, E. coli filamentation inducers, strain DRC39, OD650, 48 h (AID 1179);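 note: screen aims at cell division blockers that make cells filament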; settings: E. coli DRC39 delta-acrAB growth, higher = more signal, called active from +8 up or from −8 down
[19] = RPMI8226 myeloma cell viability, profiling panel, resazurin fluorescence, basal, 24 h, PK04 Diversity Set (AID 1180); settings: higher = more signal;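 note: RPMI8826 multiple myeloma cell line at 5000 cells per well; test concentration not given here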
[20] = target: E3 ubiquitin-protein ligase XIAP (Homo sapiens) (UniProt P98170); assay: XIAP binders, primary screen, biophysical, small-molecule microarray, fluorescence 635 nm (AID 1181); settings: small-molecule microarray binding, higher = more signal;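 note: score merges 667 nm emission and signal to noise over triplicate slides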
Chain of E3 ubiquitin-protein ligase XIAP (Homo sapiens) (P98170 whole entry, looked up): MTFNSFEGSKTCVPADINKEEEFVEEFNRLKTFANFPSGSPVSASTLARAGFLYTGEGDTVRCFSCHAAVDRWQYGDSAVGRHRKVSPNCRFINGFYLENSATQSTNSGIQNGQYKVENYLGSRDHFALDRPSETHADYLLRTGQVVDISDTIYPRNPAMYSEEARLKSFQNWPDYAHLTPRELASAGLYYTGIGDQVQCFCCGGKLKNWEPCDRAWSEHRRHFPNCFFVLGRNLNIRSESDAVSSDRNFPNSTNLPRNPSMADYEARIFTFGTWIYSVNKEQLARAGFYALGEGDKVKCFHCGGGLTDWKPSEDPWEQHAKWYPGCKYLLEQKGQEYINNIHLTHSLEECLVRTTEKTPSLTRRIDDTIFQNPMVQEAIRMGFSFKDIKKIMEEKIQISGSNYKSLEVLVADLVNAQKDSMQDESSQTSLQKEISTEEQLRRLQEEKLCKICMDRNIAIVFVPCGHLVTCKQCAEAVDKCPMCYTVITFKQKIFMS

Chain of Dihydroorotate dehydrogenase (quinone), mitochondrial (Plasmodium falciparum (isolate 3D7)) (Q08210 whole entry, looked up): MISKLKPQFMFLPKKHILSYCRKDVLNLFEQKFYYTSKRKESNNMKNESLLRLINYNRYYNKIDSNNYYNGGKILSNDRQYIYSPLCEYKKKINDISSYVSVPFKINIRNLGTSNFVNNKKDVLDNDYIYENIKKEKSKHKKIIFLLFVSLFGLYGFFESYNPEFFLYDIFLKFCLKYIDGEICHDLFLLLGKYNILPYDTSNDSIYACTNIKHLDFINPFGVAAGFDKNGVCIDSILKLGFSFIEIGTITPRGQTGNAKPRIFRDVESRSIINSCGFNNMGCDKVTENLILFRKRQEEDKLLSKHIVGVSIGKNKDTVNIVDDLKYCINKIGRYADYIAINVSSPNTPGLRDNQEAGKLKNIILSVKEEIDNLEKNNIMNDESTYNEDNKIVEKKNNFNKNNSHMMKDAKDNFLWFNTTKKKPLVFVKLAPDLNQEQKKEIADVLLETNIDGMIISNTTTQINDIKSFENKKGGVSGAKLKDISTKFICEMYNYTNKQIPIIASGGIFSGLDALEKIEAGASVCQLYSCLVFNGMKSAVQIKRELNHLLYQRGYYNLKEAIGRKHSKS

| Structure (SMILES) | z-score [1] | z-score [2] | z-score [3] | z-score [4] | z-score [5] | z-score [6] | z-score [7] | z-score [8] | z-score [9] | z-score [10] | z-score [11] | z-score [12] | z-score [13] | composite z-score [14] | z-score [15] | z-score [16] | z-score [17] | z-score [18] | z-score [19] | composite z-score [20] |
| --- | --- | --- | --- | --- | --- | --- | --- | --- | --- | --- | --- | --- | --- | --- | --- | --- | --- | --- | --- | --- |
| C=CCN1C(=O)[C@]2(Cc3ccccc3)N=C(c3ccc(OCCCO)cc3)O[C@@H]2c2ccccc21 | 0.0386 | 0.146 | -1.62 | -3.02 | -3.91 | 0.822 | 2.21 (inactive) | -1.21 | -2.81 | -2.28 (inactive) | -0.983 | -1.34 (inactive) | -4.58 (inactive) | -0.963 (inactive) | 0.824 (inactive) | 1.68 (inactive) | 0.0733 (inactive) | 0.884 (inactive) | -5.39 | 0.33 |
| COc1ccc([Si](C)(C)[C@@H]2[C@@H](CCn3cc([C@H](O)c4ccccc4)nn3)O[C@]3(C(=O)N(Cc4cccc(N5CCC5=O)c4)c4ccccc43)[C@H]2C)cc1 | 0.208 | 0.745 | -0.924 | -0.6 | -0.984 | -0.262 | 1.15 (inactive) | -0.735 | -0.487 | 0.0773 (inactive) | 0.736 | -0.0294 (inactive) | -0.939 (inactive) | 0.219 (inactive) | 2.05 (inactive) | 1.01 (inactive) | 0.603 (inactive) | 0.127 (inactive) | 0.123 | 0.0345 |
| COC(=O)[C@H](Cc1ccccc1)N[C@H](/C=C/C1CC1)[C@@H](O)Cc1ccccc1 | -0.531 | -0.451 | 0.021 | 0.18 | 0.732 | 1.46 | 0.792 (inactive) | -0.52 | -1.88 | 1.2 (inactive) | 1 | -4.55 (inactive) | 1.2 (inactive) | 1.14 (inactive) | -0.708 (inactive) | -1.44 (inactive) | 1.58 (inactive) | 0.398 (inactive) | 0.663 | -0.195 |
| CC(=O)NCCCC[C@@H]1NC(=O)[C@H]2C[C@@H](C(=O)NCCCCCNC(=O)CS)[C@@H](c3ccc(O)cc3)N2C1=O | 0.489 | 0.102 | 0.0041 | -1.41 | 0.102 | 0.231 | -0.729 (inactive) | 0.698 | 0.612 | -0.187 (inactive) | -0.0321 | 1.14 (inactive) | 0.0985 (inactive) | 0.452 (inactive) | 0.395 (inactive) | 0.949 (inactive) | -0.553 (inactive) | -0.574 (inactive) | -0.213 | 0.0503 |
| C=CC[C@]12N=C(c3ccc(OCCCO)cc3)O[C@H]1c1ccccc1N(CCS(=O)(=O)c1ccccc1)C2=O | 0.289 | 0.839 | 0.324 | -1.68 | -0.916 | 0.134 | 1.73 (inactive) | -1.01 | -1.25 | -1.02 (inactive) | 1.49 | -0.298 (inactive) | -1.58 (inactive) | 0.0191 (inactive) | -0.0988 (inactive) | 1.05 (inactive) | 0.611 (inactive) | -0.0546 (inactive) | -0.585 | -0.271 |
| C=CCNC(=O)[C@@H]1[C@H]2C(=O)O[C@H](c3ccccc3)[C@H](c3ccccc3)N2[C@H](c2ccc(OCCO)cc2)[C@@]12C(=O)N(C(=O)OCCOC)c1ccc(C#CCNC(N)=O)cc12 | -0.0901 | 0.488 | 0.219 | 0.911 | -1.6 | -0.734 | 0.648 (inactive) | -0.888 | 0.679 | -0.271 (inactive) | -1.09 | 1.04 (inactive) | -0.58 (inactive) | -0.132 (inactive) | 0.958 (inactive) | 2.78 (inactive) | 0.589 (inactive) | 0.0924 (inactive) | 0.853 | -0.16 |
| C[N+](C)(C)CCCC[C@@H]1NC(=O)[C@@H]2C[C@H](C(=O)NCCCCCN)[C@H](c3ccc(O)cc3)N2C1=O | 1.01 | 0.641 | 0.383 | 0.312 | 0.828 | 1.79 | -0.13 (inactive) | 0.243 | 0.41 | -0.0115 (inactive) | 0.236 | -0.812 (inactive) | 0.883 (inactive) | -2.28 (inactive) | 1.11 (inactive) | -3.02 (inactive) | 1.08 (inactive) | 1.48 (inactive) | 0.555 | 0.346 |
| COc1ccc([Si](C)(C)[C@H]2[C@H](CC(=O)N3CCC[C@H]3CO)O[C@@]3(C(=O)N(Cc4cccc(N5CCOC5=O)c4)c4ccccc43)[C@@H]2C)cc1 | -0.0923 | 0.1 | -0.0734 | -2.19 | -3 | 2.76 | -0.0541 (inactive) | -0.952 | -0.0702 | 0.299 (inactive) | 0.22 | -0.338 (inactive) | -0.133 (inactive) | -3.32 (inactive) | -0.249 (inactive) | 0.177 (inactive) | 0.181 (inactive) | -0.109 (inactive) | -0.699 | -0.0839 |
| CC(CO)N1C(=O)[C@@H]2C3C(=O)OCCC/C=C\[C@H]3OC23C=CCN(CCN2CCOCC2)C(=O)[C@@H]13 (stereo not given in full) | -0.31 | -0.414 | 0.755 | 1.92 | 0.435 | 0.559 | -0.109 (inactive) | 0.357 | -1.07 | -0.7 (inactive) | -0.167 | -0.193 (inactive) | -0.72 (inactive) | -0.387 (inactive) | 0.053 (inactive) | -0.137 (inactive) | 0.218 (inactive) | 0.685 (inactive) | -0.784 | 1.01 |
